# Hit rate of the full screen: of about 2,300 compounds, about 1,400 (61%) were called active. Not shown: some 29% with an inconclusive outcome. Calls follow the shape of the dose curve; as a rule, active = well fitted inhibition curve with a large enough effect; inconclusive = small, poorly fitted or top-dose-only effect, or effect the other way; inactive = no such curve, though single readings can be large or run the other way. So high a share suggests a set chosen from earlier hits. This is one part of the list.
# Assay: Confirmation screen for delayed death inhibitors of the malarial parasite plastid, 96 hour incubation; also: nearly all actives have a fitted effect of over 60% in size
# Settings: P. falciparum luciferase growth in erythrocytes; series mostly up to 28.7 µM
# Procedure, shortened: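 Two-generation (96 h, 37 C) exposure of P. falciparum carrying an integrated firefly luciferase reporter in erythrocytes, 0.1% parasitemia and 2% hematocrit final, Albumax-supplemented RPMI. Luminescence decrease measures growth inhibition.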
# Potency is read from the fitted curve at half-maximal effect.
row,Compound,Potency
1,Cc1ccccc1NC(=O)CCCn1nc(C)c2c(C)n(-c3ccccc3)nc2c1=O,10 µM (active)
2,O=C(NCc1cccnc1)c1ccc(NS(=O)(=O)c2ccccc2)cc1,7.08 µM (active)
3,CC(=O)OC[C@H]1O[C@@H](n2ncc(=O)[nH]c2=O)[C@H](OC(C)=O)[C@@H]1OC(C)=O,inactive
4,O=C(C#Cc1ccccc1)Nc1ccccc1F,12.6 µM (active)
5,CSc1nc(C)c(C(=O)C[n+]2ccc(C)cc2)cc1C#N,14.1 µM (active)
6,COC(=O)C1=C(C)N(CC2CC2)C(=NCc2cc(OC)c(OC)c(OC)c2)N[C@H]1c1ccccc1,11.2 µM (active)
7,O=C(Nc1ccc(N2CCCCC2)c(Cl)c1)c1cccnc1,12.6 µM (active)
8,O=C(c1ccc2c(c1)N(Cc1cccc(Cl)c1)C(=O)c1ccccc1S2(=O)=O)N1CCN(c2ccccn2)CC1,2.82 µM (active)
9,O=C(CCl)Nc1ccc2c(c1)OCO2,2.51 µM (active)
10,Cn1cc([N+](=O)[O-])c(C(=O)Nc2nccs2)n1,inactive
11,COc1ccc(N2CCN(CCCn3c(=S)[nH]c4ccccc4c3=O)CC2)cc1,12.6 µM (active)
12,Cc1c(OCC(=O)NCc2cccnc2)ccc2c3c(c(=O)oc12)CCCC3,12.6 µM (active)
13,CC(C)c1ccc(/C=C2\SC(=S)N(CCC(=O)N3CCCCC3CCO)C2=O)cc1 (configuration not stated),1.26 µM (active)
14,CCOC(=O)c1ccc(N2N=C(C)/C(=C/C=C/c3ccco3)C2=O)cc1,5.62 µM (active)
15,CCCCn1c(=O)[nH]c(=O)c2c1nc(Cn1ncc(Cl)c(Cl)c1=O)n2CCC,10 µM (active)
16,Cc1cccc(Nc2nc3c(S(=O)(=O)c4ccccc4)nnn3c3ccccc23)c1C,3.98 µM (active)
17,CSc1ccccc1OCc1cc(C(=O)NCCCn2nc(C)cc2C)no1,12.6 µM (active)
18,Fc1ccc(CSc2nncn2NCc2ccc3c(c2)OCO3)cc1,inactive
19,Cc1ccc(N2C(=O)N3[C@H](c4ccc(F)cc4)[C@@H]4C(=O)N(C5CCCCC5)C(=O)[C@@H]4[C@]3(Cc3ccccc3)C2=O)cc1,5.62 µM (active)
20,COc1ccc2cc3cc(C(=O)N(C)C4CCCCC4)oc3nc2c1,10 µM (active)
21,C#CCn1c(S(=O)(=O)Cc2ccc(F)cc2)nc(-c2ccccc2)c1-c1ccccc1,12.6 µM (active)
22,O=C(/C=C/c1ccccc1Cl)c1ccccc(=O)c1O,6.31 µM (active)
23,CCOc1cc(/C=C2\COc3ccccc3C2=O)ccc1OCC(=O)N(C)C,12.6 µM (active)

row,Compound,Potency
1,CCC1CCCCN1CCCNC(=O)CNC(=O)c1nn(-c2ccc(OC)c(Cl)c2)c(=O)c2ccccc12 (configuration not stated),6.31 µM (active)
2,Cc1nc(-c2ccc(S(=O)(=O)N3CCCN(CCc4ccccc4)CC3)s2)cs1,3.55 µM (active)
3,CCc1ccc(OCCNC(=O)c2ccco2)cc1,12.6 µM (active)
4,Cc1nn(-c2ccccc2)c(N2CCCC2)c1/C=N/NC(=S)Nc1ccccc1F,12.6 µM (active)
5,CCC/C(=N\NC(=O)c1ccco1)c1ccc(Cl)s1,12.6 µM (active)
6,O=C(c1ccc(Cl)cc1)C(Cn1cncn1)C(Sc1ccccc1)c1ccccc1 (configuration not stated),12.6 µM (active)
7,COc1cccc(NC(=O)CSc2nc3n[nH]c(C)c3c(=N)n2-c2cccc(OC)c2)c1,6.31 µM (active)
8,CCN(CC)S(=O)(=O)c1ccc(N2CCOCC2)c(NC(=O)C2CSC3(C)CCC(=O)N23)c1 (configuration not stated),5.62 µM (active)
9,CSc1ccc(CNc2cccc3ccccc23)cc1,inactive
10,CCOC(=O)c1cnc2ccccc2c1NCCc1ccc(OC)c(OC)c1,5.01 µM (active)
11,O=C1C(=O)c2ccccc2C(O)=C1c1cccc([N+](=O)[O-])c1,10 µM (active)
12,Cc1ccc(NC(=O)c2cc(S(=O)(=O)N3CCc4ccccc43)cn2C)cc1,11.2 µM (active)
13,CCc1ccc(N/C(SCc2cccc(F)c2)=C(/C#N)C(=O)NCc2ccco2)cc1,7.94 µM (active)
14,O=C(CCl)Nc1ccc(Sc2ccc(NC(=O)CCl)cc2)cc1,2.51 µM (active)
15,Cc1cc(NC(=O)COC(=O)c2ccccc2S(=O)(=O)N(C)c2ccccc2)no1,7.94 µM (active)
16,O=C(Nc1ccc(N2CCN(C(=O)c3cccs3)CC2)cc1)c1ccc([N+](=O)[O-])o1,2.24 µM (active)
17,N#Cc1ncc(-c2ccc3c(c2)OCCOCCOCCOCCOCCO3)nc1C#N,12.6 µM (active)
18,O=C(c1[nH]ncc1-c1cccc(Br)c1)C1CO1 (configuration not stated),12.6 µM (active)
19,O=C(/C=C/c1ccccc1O)c1ccco1,inactive
20,CCCN1CCN(C(=O)C2CCN(S(=O)(=O)c3ccc4c(c3)NC(=O)C(C)S4)CC2)CC1 (configuration not stated),7.08 µM (active)
21,CN(C(=O)c1cc([N+](=O)[O-])ccc1NCc1cccnc1)c1ccccc1,11.2 µM (active)
22,COc1ccc(OC)c(/C=C/c2c([N+](=O)[O-])c(=O)n(C)c(=O)n2C)c1,12.6 µM (active)
23,Cc1cc(C)n(Cc2ccc(C(=O)N/N=C/c3ccc(-c4ccc([N+](=O)[O-])cc4)o3)o2)n1,5.01 µM (active)

row,Compound,Potency
1,CCc1ccc(NC2=CC(=O)C(=O)c3ccccc32)cc1,0.447 µM (active)
2,Cc1cc(C)c(NC(=O)c2cccc3c2C(=O)N(C2CCCCC2)C3)c(C)c1,7.94 µM (active)
3,O=C(Nc1ccc(F)cc1F)c1ccc2c(c1)[nH]c(=O)n2Cc1ccc(F)cc1,14.1 µM (active)
4,COc1cc(/C=C/C(=O)c2ccc(O)cc2)ccc1OCC#N,10 µM (active)
5,CC[C@@H]1CC=C[C@H]2[C@H]1C(=O)N(Cc1ccccc1)[C@H]2c1ccoc1,7.08 µM (active)
6,Cc1ccc(NC(=O)c2nnn(CC(=O)Nc3ccc4c(c3)OCO4)c2N)cc1C,inactive
7,CC(SC#N)C(=O)C12CC3CC(CC(C3)C1)C2 (configuration not stated),12.6 µM (active)
8,Oc1ccc(-c2n[nH]c(=S)n2-c2ccc3c(c2)OCCO3)c(O)c1,0.355 µM (active)
9,O=C(c1ccccc1Br)N1CCN(c2ccccn2)CC1,inactive
10,Cc1ccc(C)c(-c2cc(C(=O)Nc3nccs3)c3ccccc3n2)c1,1.12 µM (active)
11,O=C1N=C(N2CCN(c3ccccc3)CC2)S/C1=C/c1cccs1,12.6 µM (active)
12,CCN1C(=O)[C@@H]2Cc3c([nH]c4ccccc34)C(c3ccc(OC)cc3)N2C1=S (some centres not stated),11.2 µM (active)
13,CCN(CC)CCC[C@H](C)Nc1c2ccc(Cl)cc2nc2ccc(OC)cc12,0.224 µM (active)
14,Cc1cc(OCC(=O)N2CCCC2)cc(C)c1Cl,inactive
15,COc1ccccc1OCCCOc1cccc(/C=C2\SC(=O)NC2=O)c1,11.2 µM (active)
16,CCOc1ccc(/C=N/OCC(=O)Nc2ccc(OCc3ccccc3)cc2)cc1OC,3.55 µM (active)
17,CN(CCOc1ccccc1)C(=O)C1CCC(=O)N(CCN2CCOCC2)C1 (configuration not stated),inactive
18,Cc1ccc(Nc2cc(C)c3ccc(O)cc3n2)cc1C,0.126 µM (active)
19,NCCCNc1nc(N)c([N+](=O)[O-])c(NC2CCCCC2)n1,2.82 µM (active)
20,CC(=O)N1CN(C2CCCC2)Cc2c1sc1c2CCCC1,6.31 µM (active)
21,C=CCN=c1scc(-c2ccc(F)cc2)n1/N=C/c1ccccn1,3.98 µM (active)
22,CCOc1ccc(-c2cc(C(=O)N/N=C(\C)c3cccnc3)c3ccccc3n2)c(OCC)c1,14.1 µM (active)
23,O=C(c1ccc(S(=O)(=O)Cc2cc(F)ccc2F)c([N+](=O)[O-])c1)N1CCCC1,7.94 µM (active)

row,Compound,Potency
1,Cc1c(NC(=O)C(C)Sc2nccn2C)c(=O)n(-c2ccccc2)n1C (configuration not stated),inactive
2,CCn1c2ccccc2c2cc(/C=N/n3cn[nH]c3=S)ccc21,6.31 µM (active)
3,O=C(c1ccc(Cl)cc1)C(CN1CCCC1)c1ccccc1 (configuration not stated),7.08 µM (active)
4,CN(c1ccccc1)S(=O)(=O)c1nnc(NC(=O)COc2ccccc2F)s1,12.6 µM (active)
5,CCc1nc(Nc2ccncc2)c2oc3ccccc3c2n1,3.98 µM (active)
6,COc1ccc(C(=S)N2CCN(c3ccccc3C)CC2)cc1,12.6 µM (active)
7,COc1cc2c(O)c3c(c(-c4ccc5c(c4)OCO5)c2cc1OC)C(=O)OC3,6.31 µM (active)
8,CCCn1c(CN2CCN(C(=O)OCC)CC2)nc2cc(NC(=O)C(C)C)ccc21,10 µM (active)
9,CC1(C)N=C(N)N=C(N)N1c1ccc(OCCCOc2ccccc2)c(Cl)c1,11.2 µM (active)
10,Cc1nc(SC(C)C(=O)NCC2CCCO2)c2cc(-c3ccccc3)sc2n1 (configuration not stated),11.2 µM (active)
11,CC(Oc1ccc(F)cc1)C(=O)Nc1ccc2ccccc2c1 (configuration not stated),inactive
12,Cc1onc(-c2c(Cl)cccc2Cl)c1C(=O)NC1CCCCC1,11.2 µM (active)
13,C/C=C(\C)C(=O)NCCN1C2=NC[C@H](Cc3ccccc3)N2C[C@H]1Cc1ccc(O)cc1,3.55 µM (active)
14,CC(C)c1ccc(C(=O)Nc2nnc(S(=O)(=O)N3CCOCC3)s2)cc1,12.6 µM (active)
15,CCN(CC)CCOC(=O)c1ccc(NC(=O)C(C)NC(=O)C23CC4CC(CC(C4)C2)C3)cc1 (configuration not stated),12.6 µM (active)
16,CC(C)N(c1ccccc1)c1ccc(NC(=O)CCl)cc1,2.51 µM (active)
17,Cc1ccc(Nc2nc(=O)c3cccnc3s2)c(Br)c1,inactive
18,O=C(/C=C/c1cccs1)Nc1sc2c(c1C(=O)O)CCCC2,inactive
19,CS(=O)(=O)Nc1ccc(C2=NN(C(=O)c3ccco3)C(c3ccc(F)cc3)C2)cc1 (configuration not stated),10 µM (active)
20,Cc1nn(Cc2ccccc2Cl)c(C)c1C(=O)Nc1nnc(C2CC2)s1,11.2 µM (active)
21,Cc1ccc(Cl)cc1N1CCN(c2cccc[n+]2C)CC1,2 µM (active)
22,C=C1CCC2[C@](C)(CO)[C@H](O)CC[C@@]2(C)[C@@H]1C/C=C1\C(=O)OC[C@H]1O (some centres not stated),11.2 µM (active)
23,O=C(CCNC(=O)c1ccc(Cl)cc1)NC1CCCc2ccccc21 (configuration not stated),12.6 µM (active)

# — PubChem BioAssay AID504848 (National Center for Advancing Translational Sciences (NCATS), 2011)
